Shiga toxin inh – blocks Shiga toxin action in Vero cells | 290,000 compounds, 9.2% hits | inhibition, % at 38.7 µM | Vero cells, Shiga toxin protein synthesis inhibition reporter; in the data active means inhibition mostly above about 28%, no sharp cut-off; inactive means mostly below about 43%; further: 0% is about no effect
LmPK inh – LmPK (Leishmania mexicana) enzyme inhibition; AID 1721; 290,000 compounds, 0.37% hits; Q27686; Potency, µM (doses to about 57.5 µM), for inactives: top-dose activity change, negative = inhibition, usual class: inhibitors; purified LmPK, Kinase-Glo ATP luminescence, 1 h; further: potency means the concentration at half of the fitted maximal effect; on the % scale 0 is the no-effect control and ±100 the full control effect
Target sequence (Q27686 whole entry, looked up): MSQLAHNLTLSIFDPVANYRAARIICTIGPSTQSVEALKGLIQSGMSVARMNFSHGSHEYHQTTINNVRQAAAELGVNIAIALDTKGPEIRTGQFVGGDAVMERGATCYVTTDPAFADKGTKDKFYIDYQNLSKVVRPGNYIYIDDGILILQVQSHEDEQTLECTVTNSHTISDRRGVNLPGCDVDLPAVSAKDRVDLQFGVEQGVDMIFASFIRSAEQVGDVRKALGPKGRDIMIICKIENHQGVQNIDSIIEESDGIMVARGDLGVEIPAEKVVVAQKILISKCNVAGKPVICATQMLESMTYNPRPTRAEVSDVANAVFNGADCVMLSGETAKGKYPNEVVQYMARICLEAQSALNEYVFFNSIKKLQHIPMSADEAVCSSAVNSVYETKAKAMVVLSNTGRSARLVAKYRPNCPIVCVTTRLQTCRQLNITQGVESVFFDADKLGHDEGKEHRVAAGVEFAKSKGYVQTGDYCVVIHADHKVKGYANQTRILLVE
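Kinase-Glo luminescence read after 1 h RT reaction of 0.1 nM LmPK with 0.5 mM PEP and 0.1 mM ADP. Activity scaled between uninhibited and enzyme-free controls.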
Pf growth 48h – P. falciparum growth inhibition at 48 hours (one generation). P. falciparum luciferase growth in erythrocytes, 48 h. Potency, µM (titrated, usually from 28.7 µM), for the others: at the top dose activity change, negative = inhibition, hits mostly inhibitors. 310,000 compounds, 5.9% hits; further: potency means the concentration at half of the fitted maximal effect; on the % scale 0 is the no-effect control and ±100 the full control effect
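Growth was read as firefly luciferase luminescence after a 48 h, 37 C, 5% CO2 exposure of compounds to reporter-bearing P. falciparum cultures (0.1% parasitemia, 2% hematocrit final) in Albumax-supplemented RPMI 1640.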
Pf growth 96h – P. falciparum growth inhibition at 96 hour, primary screen for plastid delayed-death inhibitors; Potency, µM (series often up to 28.7 µM), inactives show top-dose activity change, negative = inhibition, usual class: inhibitors; 320,000 compounds, 6.9% hits; P. falciparum luciferase reporter growth, 96 h; further: potency means the concentration at half of the fitted maximal effect; on the % scale 0 is the no-effect control and ±100 the full control effect
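Readout is luminescence from an integrated firefly luciferase in P. falciparum. Red cells, 2% hematocrit and 0.05% parasitemia final, were cultured with compound through two parasite generations (96 hours) at 37 C, 5% CO2.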
Cycloheximide cs – affects cycloheximide protein synthesis inhibition readout, counter-screen. cell reporter, cycloheximide protein synthesis inhibition counterscreen. max response, %. 300,000 compounds, 12% hits; in the data active means max response mostly above about 13%, no sharp cut-off; inactive means mostly below about 14%; further: read at 38.3 µM for the half of the compounds with a filed dose; 0% is about no effect
* hit, by the source's call; i = inactive; ? = inconclusive; / = no result shown; [ ] = another dose, or the depositor's remark. The list is not random: actives were taken first. Their share in the collection is about 22%. Unless noted, the call rests on the fitted dose curve; in most records, active means well fitted inhibition curve with a large enough effect; inconclusive means small, poorly fitted or top-dose-only effect, or another doubt; inactive means no such curve, though single readings can be large or run the other way.

SMILES	Shiga toxin inh	LmPK inh	Pf growth 48h	Pf growth 96h	Cycloheximide cs
CC(=O)c1ccc(NC(=O)C2Cc3ccccc3CN2C(=O)c2ccccc2)cc1 (configuration not stated)	41.1*	-2.7%	-21.3%	14.7µM*	11.4*
O=C(Nc1cc(S(=O)(=O)N2CCOCC2)ccc1N1CCCCC1)c1ccc(Cl)cc1	/	/	13.1µM*	8.28µM*	/
O=C(Nc1cc(S(=O)(=O)N2CCOCC2)ccc1N1CCCCC1)c1ccccc1	/	/	?	4.65µM*	/
CC1CCc2c(N3CCC(O)CC3)c(F)cc3c(=O)c(C(=O)O)cn1c23 (configuration not stated)	/	/	14.7µM*	6.01µM*	/
COC(=O)N1C(=O)[C@](Cc2ccccc2)(c2ccccc2)N1C(=O)OC	5.2	-7.8%	32.5%	30.7%	21.0*
Cc1ccc(S(=O)(=O)N2CCN(C(=O)COC(=O)/C=C/c3ccccc3[N+](=O)[O-])CC2)c(C)c1	/	/	-2.9%	26.9%	/
Cc1ccc(S(=O)(=O)CCC(=O)OCC(=O)NC(C)c2ccccc2)cc1 (configuration not stated)	/	/	0.9%	4.2%	/
Cc1ccc(SCC(=O)OCC(=O)NCCc2ccccc2)cc1C	/	/	9.3%	4.2%	/
CN(C)CC/C=C1/c2ccccc2COc2ccccc21	-3.5	10.1%	/	/	-1.8
CCn1c(CNC(C)=O)nnc1SCC(=O)c1ccc(Br)cc1	13.4	-0.2%	-6.1%	54.2%	2.6
O=C(COc1ccccc1F)OCC(=O)N1CCc2ccccc21	/	/	?	-6.6%	/
O=c1c2cc(-c3ccccc3)sc2ncn1-n1cccc1	79.4*	-1.0%	108.7%	/	39.3*
CCOc1ccc(C(=O)Nc2ccc(N3CCCC3)cc2)cc1	33.5	-2.8%	?	38.3%	19.4*
Cc1cc(C)n(C(C)CC(=O)Nc2ccc(-c3ccno3)cc2)n1 (configuration not stated)	1.7	1.9%	?	0.522µM*	21.2
CC(C)n1c(-c2ccc(N(C)C)cc2)nc2ccccc21	113.5*	-7.9%	63.9%	57.3%[5.75 µM]	28.7*
C(=N\NC1=Nc2cccc3cccc1c23)/c1ccccn1	97.5*	-0.6%	?	?	53.2*
Cc1ccc(OCCCCNC2CCCC(C)C2C)c(C)c1 (configuration not stated)	-3.7	-0.9%	?	?	-3.3
O=C(NC(=S)NCCCN1CCOCC1)c1cccc2ccccc12	3.3	-5.2%	?	6.57µM*	4.1
COc1ccc(C)cc1-n1c(N)c(C#N)c(C#N)c1-c1ccc(OC)c(OC)c1OC	2.4	6.7%	11.7µM*	50.0%	0.6
CC1=C(C(=O)NCc2ccccn2)C2(CCC(C)CC2)OC1=O (configuration not stated)	-2.3	-2.5%	?	-29.0%	-2.9
Cc1ccc(NC(=O)CCC(=O)NNC(=O)c2ccccc2[N+](=O)[O-])c(C)c1	-8.5	2.8%	9.5%	38.6%	6.7
O=C(Nc1ccccc1N1CCCC1)c1cc(S(=O)(=O)N2CCOCC2)ccc1Cl	/	/	-8.2%	?	/
COc1ccc(CNC(=S)NCc2ccc(OC)cc2)cc1	-3.1	1.1%	7.0%	0.0%	1.3
Cn1c(=O)c2ccccc2n(CC(=O)N2CCCc3ccccc32)c1=O	-15.1	-3.6%	-11.3%	0.9%	11.4
CC(C)CN1CCC(=O)N(CCOc2ccccc2)CC1	27.8*	7.3%	61.4%	6.9%	27.8*
SMILES	Shiga toxin inh	LmPK inh	Pf growth 48h	Pf growth 96h	Cycloheximide cs
C[n+]1ccccc1/C=C/c1ccc(C#N)cc1	/	12.6%	14.7%	?	-3.5
CCNc1nc(NC(C)C)nc(NC(C)(C)C)n1	3.2	-0.8%	3.29µM*	?	9.1
CC[C@H](C)[C@H](NC(=O)[C@@H](N)Cc1ccc(O)cc1)C(=O)NCC(=O)N[C@@H](CO)C(=O)N[C@@H](CCCN=C(N)N)C(N)=O	-8.1	/	/	/	-7.3
Cc1ccc(C(=O)NC(=S)N2CCCC2)cc1	15.3	-3.4%	?	?	10.6
N#Cc1cn(CCOc2ccc(F)cc2)c2ccccc12	23.1	-2.9%	10.4µM*	61.3%	14.4
CN(C)S(=O)(=O)c1cccc(N2C(=O)CC3(CCCCC3)CC2=O)c1	-14.7	5.9%	-4.9%	-12.1%	-3.5
O=C(CCSc1nnc2ccccn12)Nc1ccc(F)cc1	10.9	-2.0%	-13.3%	/	0.3
COc1cccc(CN=C2Nc3ccccc3CS2)c1	77.1*	-9.2%	i	i	54.1*
CN1CCN(Cc2nc3ccccc3n2C)CC1CCO (configuration not stated)	-16.9	0.7%	?	0.0%	-1.8
Cc1cccc(NCc2ccc(Br)cc2)n1	109.0*	-5.8%	-25.8%	-4.6%	35.3*
Cc1cccnc1NC(=O)CSc1ccc2c(c1)OCCO2	/	/	49.0%	41.0%	/
COc1ccc(NC(=O)C2Cc3ccccc3CN2C(=O)c2ccccc2)cn1 (configuration not stated)	21.8	11.2%	/	?	7.4
Cc1cccc(C)c1N=Nc1c(C)cc(O)cc1C	9.0	-14.8%	-15.9%	?	-2.8
Cc1ccc2cc(CN(Cc3nnnn3Cc3ccco3)CC3CCCO3)c(=O)[nH]c2c1C (configuration not stated)	0.0	10.9%	?	-26.4%	-3.2
COc1ccc(NC(=O)C(OC(=O)c2cnc(C)cn2)c2ccccc2)cc1Cl (configuration not stated)	/	/	18.7%	66.5%	/
CC(N=Cc1cc([N+](=O)[O-])ccc1O)c1ccccc1 (configuration not stated)	31.8	5.1%[11.5 µM]	?	19.6%	3.2
CCCn1cnc2scc(-c3ccc(C)c(C)c3)c2c1=O	-6.5	1.7%	2.4%	10.4µM*	-2.3
COc1ccccc1CN=C1Nc2ccccc2CS1	81.8*	-3.8%	130.4%	160.7%	29.9*
CCc1cccc(CC)c1N(COC)C(=O)Cn1c(C(C)O)nc2ccccc21 (configuration not stated)	30.8	0.2%	0.0%	9.28µM*	0.7
CC(C)COn1c(=S)[nH]c2ccccc2c1=O	55.2*	-6.9%	61.5%	102.4%	27.3*
CCN(CC)C(=O)c1ccc(C(=O)c2ccccc2)cc1	36.5	0.8%	/	94.4%	31.7*
O=C(CC1NCCc2ccccc21)Nc1ccccc1Cl (configuration not stated)	39.2	1.2%	9.4%	-2.8%	26.0*
Cc1ccnc(NC(=O)CCC(=O)N(CC(=O)NC2CCCCC2)C2CCCC2)c1	-17.3	1.6%	-10.3%	-15.8%	-1.9
CCC(C)NS(=O)(=O)c1cc2c3c(c1)CCN3C(=O)CC2 (configuration not stated)	-11.5	-0.1%	9.5%	12.3%	-4.7
CCOC(=O)c1cnc2c(-c3ccc(F)cc3)cnn2c1C(F)(F)F	27.5*	0.6%	?	?	17.4*

Assay outcomes: PubChem BioAssay, National Center for Advancing Translational Sciences (NCATS)
